Screening results (PubChem)
This is a sample that favours compounds with a hit; in the whole collection about 3.8% have one here.
MPTP inh: permeability transition pore inhibition | 360,000 compounds, 1.4% hits | isolated mouse mitochondria, Ca2+ swelling absorbance, 30 min | inhibition, % at 10 µM | AID 602449;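 active means inhibition of 50% or more, scaled per plate between neutral and stimulator controls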
CR mimetic SO: caloric restriction mimetics inhibiting age-related superoxide in yeast | superoxide response (% of plate mean), % at 10 µM | 330,000 compounds, 0.18% hits | AID 2690 | S. cerevisiae aged cells, superoxide DHE fluorescence; active compounds read low;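 active means superoxide response under a set limit, about three screen SD below normal, cut at about 65% in these data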;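 further: yeast aged for seven days with compound at 30 °C before DHE staining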
FAS TE block: inhibitors of human fatty acid synthase thioesterase domain; P49327; recombinant FAS-TE, OMFH fluorogenic substrate, fluorescence endpoint; inhibition, % at 15 µM; 360,000 compounds, 0.67% hits; AID 602261;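 active means compounds whose normalised, plate-corrected inhibition of enzyme fluorescence in the single-dose primary screen is 50% or more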
aDG glyco up: alpha-DG glycosylation activation. Pro5-aDG cells, alpha-DG glycosylation AlphaScreen (IIH6); 0% Pro5, 100% B10-LARGE cell signal. activation, % at 10 µM. 360,000 compounds, 0.22% hits. AID 624168;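 active means activation of at least 8% versus controls, or a plate z-score of at least 8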;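 further: Pro5 are CHO cells carrying HIG-tagged alpha-DG that lacks glycosylation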
Cardio protect: myocardial damage modulation in H9c2 cells; H9c2 cardiomyocytes, H2O2 injury protection, ATPLite, 2 h; protection from H2O2 cell death, % at 20 µM; 360,000 compounds, 0.63% hits;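 active means compounds giving at least 50% protection of heart cells from peroxide-induced death in the single-dose screen, raw or plate-pattern-corrected value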
SUMO Mot1 rescue: blocks SUMOylation pathway, rescuing yeast Mot1-301 growth. S. cerevisiae Mot1-301 growth rescue, ATP luminescence, 38.5C; percent above DMSO median, 100 means doubled. growth rescue, % at 18.8 µM. 320,000 compounds, 1% hits;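 active means every valid replicate shows activation above 250% relative to neutral control wells; inactive means the rest, any valid replicate at or below 250%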
FAS-TE conf: FAS thioesterase (human) inhibition, confirmation | shares compounds with FAS TE block | recombinant FAS-TE, OMFH fluorogenic substrate, fluorescence | inhibition, % at 15 µM | 2,300 compounds, 45% hits | AID 624325;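 active means compounds inhibiting the enzyme by at least 50% at 15 µM in any one of the replicates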
Hits are given with their value.

Results for COc1ccc(S(=O)(=O)N(C)c2ccc(C(=O)NCC3CCCO3)cc2)cc1OC (stereo not given) ?
MPTP inh: inactive; CR mimetic SO: inactive; FAS TE block: inactive; aDG glyco up: inactive; Cardio protect: inactive; SUMO Mot1 rescue: inactive

How did Cc1cccc(Nc2nnc(-c3ccc(N4CCOCC4)c([N+](=O)[O-])c3)c3ccccc23)c1 do in these assays?
MPTP inh: inactive; CR mimetic SO: inactive; FAS TE block: 82; aDG glyco up: inactive; Cardio protect: inactive; SUMO Mot1 rescue: inactive; FAS-TE conf: inactive

Results for CCCSc1cc(NCCOC(C)=O)c([N+](=O)[O-])c2nonc12 ?
MPTP inh: inactive; CR mimetic SO: inactive; FAS TE block: inactive; aDG glyco up: inactive; Cardio protect: inactive; SUMO Mot1 rescue: inactive

Results for CN(C(=O)c1cccc(NC(=O)Cc2ccc(NC(=O)C3CCN(S(=O)(=O)c4cccc([N+](=O)[O-])c4)CC3)cc2)c1)C1CCCC1 ?
MPTP inh: inactive; FAS TE block: 59.2; aDG glyco up: inactive; Cardio protect: inactive; FAS-TE conf: inactive

How did O=C1/C(=C/c2ccccc2Cl)SC(=S)N1CCCC(=O)N(CCO)c1ccccc1 do in these assays?
MPTP inh: inactive; CR mimetic SO: inactive; FAS TE block: 56; aDG glyco up: inactive; Cardio protect: inactive; SUMO Mot1 rescue: inactive; FAS-TE conf: 40

Results for CCN(CC)S(=O)(=O)c1ccc(C)c(C)c1 ?
MPTP inh: inactive; CR mimetic SO: inactive; FAS TE block: inactive; aDG glyco up: inactive; Cardio protect: inactive; SUMO Mot1 rescue: inactive

How did CCc1ccc(N2CC(C(=O)N3CCCC3)CC2=O)cc1 (stereo not given) do in these assays?
MPTP inh: inactive; CR mimetic SO: inactive; FAS TE block: inactive; aDG glyco up: inactive; Cardio protect: inactive; SUMO Mot1 rescue: inactive

What do the screens show for `CCN(CC)S(=O)(=O)c1ccc(-n2cnc3cc(C)c(C)cc32)nc1`?
MPTP inh: inactive; CR mimetic SO: inactive; FAS TE block: 57.0; aDG glyco up: inactive; Cardio protect: inactive; SUMO Mot1 rescue: inactive; FAS-TE conf: 60.7

How did CC(C)(C)c1ccc(OCCC(=O)OCC(=O)NC2CCCCC2)cc1 do in these assays?
MPTP inh: inactive; CR mimetic SO: inactive; FAS TE block: 56.6; aDG glyco up: inactive; Cardio protect: inactive; SUMO Mot1 rescue: inactive; FAS-TE conf: 54.8

How did CC(C)NC(=O)c1sc(=S)n2c1[nH]c(=O)c1ccc(C(=O)NCCc3ccc(Cl)cc3)cc12 do in these assays?
MPTP inh: inactive; CR mimetic SO: inactive; FAS TE block: 64; aDG glyco up: inactive; Cardio protect: inactive; SUMO Mot1 rescue: inactive; FAS-TE conf: inactive

What do the screens show for `CC(C)(C)c1ccc(OC(=O)Nc2ccc(O)c(C(=O)O)c2)cc1`?
MPTP inh: inactive; CR mimetic SO: inactive; FAS TE block: 50; aDG glyco up: inactive; Cardio protect: inactive; SUMO Mot1 rescue: inactive; FAS-TE conf: 63

What do the screens show for `CC(C)(C)c1ccc(OCCSc2nc3ccccc3n2CC(=O)O)cc1`?
MPTP inh: inactive; CR mimetic SO: inactive; FAS TE block: 77.7; aDG glyco up: inactive; Cardio protect: inactive; SUMO Mot1 rescue: inactive; FAS-TE conf: 86.9

How did CC(C)C[C@H]1CNC(=S)N1CC1CCCN1C[C@H](CC(C)C)N1C[C@H](CC(C)C)N(CCc2ccccc2)C1=S (stereo not given in full) do in these assays?
MPTP inh: inactive; FAS TE block: inactive; aDG glyco up: inactive; Cardio protect: inactive

What do the screens show for `COCCN(C(=O)c1ccc(COc2ccccc2)o1)c1c(N)n(CC(C)C)c(=O)[nH]c1=O`?
MPTP inh: inactive; CR mimetic SO: inactive; FAS TE block: inactive; aDG glyco up: inactive; Cardio protect: inactive; SUMO Mot1 rescue: inactive

How did CCCC(=O)OCCNc1cc(Sc2nccn2C)c2nonc2c1[N+](=O)[O-] do in these assays?
MPTP inh: inactive; CR mimetic SO: inactive; FAS TE block: 61.6; aDG glyco up: inactive; Cardio protect: inactive; SUMO Mot1 rescue: inactive; FAS-TE conf: 61.6

What do the screens show for `Cc1ccc(NC(=O)c2c([N+](=O)[O-])c(C(C)(C)C)nn2C)cc1`?
MPTP inh: inactive; CR mimetic SO: inactive; FAS TE block: inactive; aDG glyco up: inactive; Cardio protect: inactive; SUMO Mot1 rescue: inactive

How did O=C1CC(c2ccccc2)CC2=C1C1(CCCC1)N=C(Nc1nc3ccccc3o1)N2 (stereo not given) do in these assays?
MPTP inh: inactive; FAS TE block: 69.2; aDG glyco up: inactive; Cardio protect: inactive; FAS-TE conf: inactive

What do the screens show for `CCCCc1cc(=O)oc2cc(OCC(=O)N3CCOCC3)ccc12`?
MPTP inh: inactive; CR mimetic SO: inactive; FAS TE block: inactive; aDG glyco up: inactive; Cardio protect: inactive; SUMO Mot1 rescue: inactive

How did Cc1ccc(S(=O)(=O)Nc2cccc(-c3ccc(N4CCCCCC4)nn3)c2)c(C)c1 do in these assays?
MPTP inh: inactive; CR mimetic SO: inactive; FAS TE block: 59; aDG glyco up: inactive; Cardio protect: inactive; SUMO Mot1 rescue: inactive; FAS-TE conf: 60

How did O=C(CN1C(=O)NC2(CCCCCC2)C1=O)Nc1ccc2c(c1)CCC2 do in these assays?
MPTP inh: inactive; CR mimetic SO: inactive; FAS TE block: inactive; aDG glyco up: inactive; Cardio protect: inactive; SUMO Mot1 rescue: inactive

How did O=C(CCn1c(=O)c2ccccc2n(Cc2cccc([N+](=O)[O-])c2)c1=O)N1CCc2ccccc2C1 do in these assays?
MPTP inh: inactive; CR mimetic SO: inactive; FAS TE block: 86.6; aDG glyco up: inactive; Cardio protect: inactive; SUMO Mot1 rescue: inactive; FAS-TE conf: 47.1

How did O=C(CSc1nnnn1Cc1ccccc1)NC1CCCCC1 do in these assays?
MPTP inh: inactive; CR mimetic SO: inactive; FAS TE block: inactive; aDG glyco up: inactive; Cardio protect: inactive; SUMO Mot1 rescue: inactive

Results for Cc1ccccc1CS(=O)(=O)c1ncc(Cl)c(C(=O)Nc2ccc(F)cc2)n1 ?
MPTP inh: inactive; CR mimetic SO: inactive; FAS TE block: 50; aDG glyco up: inactive; Cardio protect: inactive; SUMO Mot1 rescue: 316; FAS-TE conf: inactive

How did COCCn1nnnc1C(CC(C)C)N1CCN(c2nc3ccccc3s2)CC1 (stereo not given) do in these assays?
MPTP inh: inactive; CR mimetic SO: inactive; FAS TE block: inactive; aDG glyco up: inactive; Cardio protect: inactive; SUMO Mot1 rescue: inactive
